# Source: publication PMC7862700, “An all-to-all approach to the identification of sequence-specific readers for epigenetic DNA modifications on cytosine”
# What was measured:
# Assay in all cases: DAPPL (digital affinity profiling via proximity ligation, sequencing); 10 mM Tris-HCl pH 7.5, 50 mM NaCl, 1 mM DTT, 4% glycerol, room temperature, 30 min; GST-TFs on glutathione beads, 16-mer random dsDNA library, 0.1% formaldehyde crosslink after washing; high values mean tight binding
# ELK1 = biological target: T1, ELK1 (Homo sapiens, UniProt P19419 1-428); conditions: protein: recombinant; tags: N-terminal GST; dsDNA, one strand shown
# T1 sequence: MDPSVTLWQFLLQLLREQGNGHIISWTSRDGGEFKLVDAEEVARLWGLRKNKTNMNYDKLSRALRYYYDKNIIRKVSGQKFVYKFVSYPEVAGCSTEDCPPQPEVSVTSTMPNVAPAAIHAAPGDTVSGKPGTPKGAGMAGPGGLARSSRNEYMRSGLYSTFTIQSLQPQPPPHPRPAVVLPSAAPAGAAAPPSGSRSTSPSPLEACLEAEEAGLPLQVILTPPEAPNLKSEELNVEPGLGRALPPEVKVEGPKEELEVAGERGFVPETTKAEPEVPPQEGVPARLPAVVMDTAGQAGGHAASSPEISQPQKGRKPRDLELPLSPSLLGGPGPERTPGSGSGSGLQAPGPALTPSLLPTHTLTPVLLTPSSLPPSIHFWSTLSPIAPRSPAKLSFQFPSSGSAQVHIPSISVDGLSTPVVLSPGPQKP
# Procedure, shortened: (§1)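 GST fusions of human transcription factors were expressed in yeast and captured with glutathione beads. Once given DNA barcodes and pooled alongside a tag-only sample, they were incubated for 30 min at room temperature with 200 nmole of a random double-stranded 16-mer DNA library in Tris/NaCl/DTT/glycerol buffer, then washed, crosslinked (0.1% formaldehyde), proximity-ligated, PCR-amplified and sequenced on an Illumina NextSeq500. The binding signal of each hexamer is its read frequency for a factor divided by its frequency for the tag-only sample.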
# GABPA = biological target: T2, GABPA (Homo sapiens, UniProt Q06546 1-454); conditions: protein: recombinant; tags: N-terminal GST; dsDNA, one strand shown
# T2 sequence: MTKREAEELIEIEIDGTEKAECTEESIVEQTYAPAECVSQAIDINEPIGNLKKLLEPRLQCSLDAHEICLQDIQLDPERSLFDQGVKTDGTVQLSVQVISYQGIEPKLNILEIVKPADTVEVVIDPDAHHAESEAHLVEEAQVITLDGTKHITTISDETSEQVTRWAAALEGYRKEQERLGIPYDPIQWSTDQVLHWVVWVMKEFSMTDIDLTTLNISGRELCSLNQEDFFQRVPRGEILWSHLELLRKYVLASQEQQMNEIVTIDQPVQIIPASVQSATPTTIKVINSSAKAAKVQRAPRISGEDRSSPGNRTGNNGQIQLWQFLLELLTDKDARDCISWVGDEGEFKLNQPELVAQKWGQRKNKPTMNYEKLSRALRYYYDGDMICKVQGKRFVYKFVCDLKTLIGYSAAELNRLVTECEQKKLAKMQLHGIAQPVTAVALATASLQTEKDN
# Procedure, shortened: as §1
# ERG = biological target: T3, ERG (Homo sapiens, UniProt P11308 1-479); conditions: protein: recombinant; tags: N-terminal GST; dsDNA, one strand shown
# T3 sequence: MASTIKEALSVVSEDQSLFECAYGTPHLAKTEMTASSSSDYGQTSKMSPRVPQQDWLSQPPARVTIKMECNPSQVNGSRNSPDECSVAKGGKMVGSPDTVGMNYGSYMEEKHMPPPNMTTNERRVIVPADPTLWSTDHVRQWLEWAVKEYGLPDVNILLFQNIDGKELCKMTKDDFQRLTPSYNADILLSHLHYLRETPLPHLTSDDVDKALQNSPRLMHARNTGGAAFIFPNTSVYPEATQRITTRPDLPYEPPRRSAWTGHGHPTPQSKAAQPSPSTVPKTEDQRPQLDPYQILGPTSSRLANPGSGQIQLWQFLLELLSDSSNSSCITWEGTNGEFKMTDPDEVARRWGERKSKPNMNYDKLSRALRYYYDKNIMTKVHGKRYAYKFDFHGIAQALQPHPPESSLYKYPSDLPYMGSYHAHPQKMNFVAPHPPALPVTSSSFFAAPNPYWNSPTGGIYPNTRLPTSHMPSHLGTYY
# Procedure, shortened: as §1
# ELF1 = ELF1 (Homo sapiens, UniProt P32519 1-619); conditions: protein: recombinant; tags: N-terminal GST; dsDNA, one strand shown
# Procedure, shortened: as §1
# SPI1 = SPI1 (Homo sapiens, UniProt P17947 1-270); conditions: protein: recombinant; tags: N-terminal GST; dsDNA, one strand shown
# Procedure, shortened: as §1
# SPIB = SPIB (Homo sapiens, UniProt Q01892 1-262); conditions: protein: recombinant; tags: N-terminal GST; dsDNA, one strand shown
# Procedure, shortened: as §1
# HSF1 = HSF1 (Homo sapiens, UniProt Q00613 1-529); conditions: protein: recombinant; tags: N-terminal GST; chain copies: 3; dsDNA, one strand shown
# Procedure, shortened: as §1
# SPIC = biological target: T4, SPIC (Homo sapiens, UniProt Q8N5J4 1-248); conditions: protein: recombinant; tags: N-terminal GST; dsDNA, one strand shown
# T4 sequence: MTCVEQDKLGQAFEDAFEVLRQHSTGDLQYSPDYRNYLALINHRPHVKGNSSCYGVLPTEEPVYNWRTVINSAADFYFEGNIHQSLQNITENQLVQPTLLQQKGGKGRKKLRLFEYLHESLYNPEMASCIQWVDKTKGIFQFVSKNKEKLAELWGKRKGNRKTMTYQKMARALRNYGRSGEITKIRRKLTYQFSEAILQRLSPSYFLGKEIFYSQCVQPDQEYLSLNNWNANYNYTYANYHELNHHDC
# Procedure, shortened: as §1
# ELK4 = biological target: T5, ELK4 (Homo sapiens, UniProt P28324-2 1-405); conditions: protein: recombinant; tags: N-terminal GST; dsDNA, one strand shown
# T5 sequence: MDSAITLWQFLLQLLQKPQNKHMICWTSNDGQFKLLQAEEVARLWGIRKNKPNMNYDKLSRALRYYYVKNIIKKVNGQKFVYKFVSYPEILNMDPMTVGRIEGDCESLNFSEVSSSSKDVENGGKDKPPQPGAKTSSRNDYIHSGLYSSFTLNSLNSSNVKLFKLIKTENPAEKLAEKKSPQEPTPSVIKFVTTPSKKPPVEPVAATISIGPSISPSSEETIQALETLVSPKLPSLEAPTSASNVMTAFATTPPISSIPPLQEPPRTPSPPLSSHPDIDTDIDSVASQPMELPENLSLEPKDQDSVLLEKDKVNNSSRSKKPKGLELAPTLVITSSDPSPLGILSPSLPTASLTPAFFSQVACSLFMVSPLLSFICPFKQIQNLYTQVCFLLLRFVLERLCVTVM
# Procedure, shortened: as §1
# ETV3L = biological target: T6, ETV3L (Homo sapiens, UniProt Q6ZN32 1-361); conditions: protein: recombinant; tags: N-terminal GST; dsDNA, one strand shown
# T6 sequence: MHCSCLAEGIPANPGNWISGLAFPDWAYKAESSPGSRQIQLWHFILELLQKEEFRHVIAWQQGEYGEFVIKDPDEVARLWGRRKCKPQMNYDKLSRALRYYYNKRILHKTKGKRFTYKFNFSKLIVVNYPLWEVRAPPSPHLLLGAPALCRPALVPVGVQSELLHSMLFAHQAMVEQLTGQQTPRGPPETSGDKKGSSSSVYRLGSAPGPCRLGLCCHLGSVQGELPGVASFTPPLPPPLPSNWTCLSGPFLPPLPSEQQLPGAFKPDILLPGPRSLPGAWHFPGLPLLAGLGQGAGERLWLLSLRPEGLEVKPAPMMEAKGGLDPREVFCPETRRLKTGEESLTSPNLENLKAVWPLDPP
# Procedure, shortened: as §1
# ETS2 = biological target: T7, ETS2 (Homo sapiens, UniProt P15036 1-469); conditions: protein: recombinant; tags: N-terminal GST; dsDNA, one strand shown
# T7 sequence: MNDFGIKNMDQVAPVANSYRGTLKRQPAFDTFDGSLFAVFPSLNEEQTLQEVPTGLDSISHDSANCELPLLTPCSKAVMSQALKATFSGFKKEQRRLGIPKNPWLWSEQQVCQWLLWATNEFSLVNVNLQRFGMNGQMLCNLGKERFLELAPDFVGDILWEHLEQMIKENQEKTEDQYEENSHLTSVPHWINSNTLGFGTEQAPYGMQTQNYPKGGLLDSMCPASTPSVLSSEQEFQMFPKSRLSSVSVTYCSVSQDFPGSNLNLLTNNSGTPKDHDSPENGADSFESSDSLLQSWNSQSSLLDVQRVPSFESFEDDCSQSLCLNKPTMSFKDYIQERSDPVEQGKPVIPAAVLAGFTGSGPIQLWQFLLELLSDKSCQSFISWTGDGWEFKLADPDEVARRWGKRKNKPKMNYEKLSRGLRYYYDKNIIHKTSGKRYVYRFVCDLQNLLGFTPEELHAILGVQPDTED
# Procedure, shortened: as §1
# ETV7 = biological target: T8, ETV7 (Homo sapiens, UniProt Q9Y603 1-341); conditions: protein: recombinant; tags: N-terminal GST; dsDNA, one strand shown
# T8 sequence: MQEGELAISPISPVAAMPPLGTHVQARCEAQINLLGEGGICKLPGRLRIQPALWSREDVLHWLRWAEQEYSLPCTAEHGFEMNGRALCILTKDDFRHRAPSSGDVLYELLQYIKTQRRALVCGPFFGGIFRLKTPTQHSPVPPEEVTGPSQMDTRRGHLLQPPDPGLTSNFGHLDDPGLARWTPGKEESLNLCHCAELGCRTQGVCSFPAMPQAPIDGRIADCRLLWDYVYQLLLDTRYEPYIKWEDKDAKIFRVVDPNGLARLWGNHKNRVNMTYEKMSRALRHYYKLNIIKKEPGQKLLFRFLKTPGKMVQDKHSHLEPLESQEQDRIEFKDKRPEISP
# Procedure, shortened: as §1
# ETV6 = ETV6 (Homo sapiens, UniProt P41212 1-452); conditions: protein: recombinant; tags: N-terminal GST; dsDNA, one strand shown
# Procedure, shortened: as §1
# ETV6, sequence (P41212 whole entry): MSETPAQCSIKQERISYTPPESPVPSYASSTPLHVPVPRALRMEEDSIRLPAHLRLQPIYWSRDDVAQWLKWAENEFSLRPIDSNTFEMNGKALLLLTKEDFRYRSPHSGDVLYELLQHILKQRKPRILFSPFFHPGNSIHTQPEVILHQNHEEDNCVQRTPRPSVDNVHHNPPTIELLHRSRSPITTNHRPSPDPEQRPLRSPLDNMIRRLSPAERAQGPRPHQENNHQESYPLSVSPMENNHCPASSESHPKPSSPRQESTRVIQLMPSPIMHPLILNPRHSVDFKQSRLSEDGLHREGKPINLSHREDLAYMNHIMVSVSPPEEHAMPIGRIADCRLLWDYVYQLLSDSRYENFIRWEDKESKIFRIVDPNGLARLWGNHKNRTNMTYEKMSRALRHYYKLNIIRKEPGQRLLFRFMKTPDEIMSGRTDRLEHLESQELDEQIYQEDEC
# SPIB, sequence (Q01892 whole entry): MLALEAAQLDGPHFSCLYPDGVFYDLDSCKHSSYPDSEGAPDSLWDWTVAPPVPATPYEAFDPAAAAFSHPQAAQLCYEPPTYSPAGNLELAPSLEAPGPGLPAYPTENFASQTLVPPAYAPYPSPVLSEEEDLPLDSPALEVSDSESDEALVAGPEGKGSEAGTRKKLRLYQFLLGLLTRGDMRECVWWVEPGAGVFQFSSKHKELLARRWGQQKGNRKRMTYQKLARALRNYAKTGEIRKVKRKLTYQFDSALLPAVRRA
# ELF1, sequence (P32519 whole entry): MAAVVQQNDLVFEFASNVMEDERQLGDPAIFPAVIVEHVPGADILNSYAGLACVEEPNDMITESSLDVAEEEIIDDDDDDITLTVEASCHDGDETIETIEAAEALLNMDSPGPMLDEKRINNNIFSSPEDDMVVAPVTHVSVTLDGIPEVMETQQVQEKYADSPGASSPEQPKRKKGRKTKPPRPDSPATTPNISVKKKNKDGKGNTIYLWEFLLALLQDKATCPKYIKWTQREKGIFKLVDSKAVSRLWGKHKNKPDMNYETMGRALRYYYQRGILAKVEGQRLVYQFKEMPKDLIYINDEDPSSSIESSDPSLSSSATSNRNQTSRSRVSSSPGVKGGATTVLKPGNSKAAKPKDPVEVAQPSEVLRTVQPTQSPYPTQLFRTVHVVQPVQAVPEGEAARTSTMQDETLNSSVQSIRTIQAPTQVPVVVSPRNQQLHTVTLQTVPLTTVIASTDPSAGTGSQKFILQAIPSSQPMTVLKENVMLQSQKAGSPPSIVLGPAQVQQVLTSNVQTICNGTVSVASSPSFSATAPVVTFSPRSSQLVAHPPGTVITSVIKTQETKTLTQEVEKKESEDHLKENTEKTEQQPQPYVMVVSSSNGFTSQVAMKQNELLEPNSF
# HSF1, sequence (Q00613 whole entry): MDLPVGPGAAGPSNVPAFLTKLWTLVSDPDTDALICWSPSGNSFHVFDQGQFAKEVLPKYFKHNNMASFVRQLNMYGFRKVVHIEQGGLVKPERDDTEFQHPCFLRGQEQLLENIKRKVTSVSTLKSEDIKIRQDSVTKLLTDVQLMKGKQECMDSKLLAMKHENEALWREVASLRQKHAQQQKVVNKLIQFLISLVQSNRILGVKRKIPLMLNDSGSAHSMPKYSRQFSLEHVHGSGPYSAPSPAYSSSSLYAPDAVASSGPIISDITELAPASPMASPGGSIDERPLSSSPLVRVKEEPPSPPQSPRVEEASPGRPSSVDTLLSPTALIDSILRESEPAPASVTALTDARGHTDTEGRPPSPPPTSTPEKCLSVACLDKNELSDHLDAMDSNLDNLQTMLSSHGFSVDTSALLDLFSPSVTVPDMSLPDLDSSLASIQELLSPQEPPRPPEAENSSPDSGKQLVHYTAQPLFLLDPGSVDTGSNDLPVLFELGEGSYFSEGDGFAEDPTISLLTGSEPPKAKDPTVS
sequence,measurement,setting,value
CACTAG,binding signal,ELK1,"1.04 fold enrichment (6-mer frequency, TF over GST control)"
same,binding signal,GABPA,"1.02 fold enrichment (6-mer frequency, TF over GST control)"
same,binding signal,ERG,"1.04 fold enrichment (6-mer frequency, TF over GST control)"
same,binding signal,ELF1,"1.09 fold enrichment (6-mer frequency, TF over GST control)"
same,binding signal,SPI1,"1.06 fold enrichment (6-mer frequency, TF over GST control)"
same,binding signal,SPIB,"1 fold enrichment (6-mer frequency, TF over GST control)"
same,binding signal,HSF1,"1.24 fold enrichment (6-mer frequency, TF over GST control)"
same,binding signal,SPIC,"1.05 fold enrichment (6-mer frequency, TF over GST control)"
same,binding signal,ELK4,"1.06 fold enrichment (6-mer frequency, TF over GST control)"
same,binding signal,ETV3L,"1.03 fold enrichment (6-mer frequency, TF over GST control)"
same,binding signal,ETS2,"1.01 fold enrichment (6-mer frequency, TF over GST control)"
same,binding signal,ETV7,"1.01 fold enrichment (6-mer frequency, TF over GST control)"
same,binding signal,ETV6,"1.01 fold enrichment (6-mer frequency, TF over GST control)"
